# Reference: the supplement of paper PMC6089552
# About 300 (9.4%) of roughly 3,200 compounds showed activity. The sample holds actives, similar compounds and a random draw of the others, so the mix is not that of the screen.
# System: A673/TR/shEF
# Assay: cell viability (LOESS-normalised, relative to median of negative controls) (log2 ratio); higher = more viable cells (less compound effect), active = hit call of the paper (over 3 MAD below the median)
# Conditions: treatment time: 72 h
# In short: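 A673/TR/shEF Ewing sarcoma cells (1,500 per well, 384-well plates) were grown with or without doxycycline to induce EWS-FLI1 shRNA knockdown, starting 24 h before compounds. Library compounds at two or more concentrations, with DMSO controls, were added for three days. Cell viability was read by CellTiter-Glo luminescence on an Envision reader, then LOESS-corrected per plate, divided by the median of negative controls and log2-transformed. Hits were wells at least three median absolute deviations from the median of all screened wells.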
# [1] = 0.25 µM, library screen: screen2, EWS-FLI1 expression: high (no doxycycline)
# [2] = 0.25 µM, library screen: screen2, EWS-FLI1 expression: low (doxycycline-induced shRNA knockdown)
# [3] = 2.5 µM, library screen: screen2, EWS-FLI1 expression: high (no doxycycline)
# [4] = 2.5 µM, library screen: screen2, EWS-FLI1 expression: low (doxycycline-induced shRNA knockdown)
# [5] = 0.25 µM, library screen: screen1, EWS-FLI1 expression: high (no doxycycline)
# [6] = 0.25 µM, library screen: screen1, EWS-FLI1 expression: low (doxycycline-induced shRNA knockdown)
# [7] = 2.5 µM, library screen: screen1, EWS-FLI1 expression: high (no doxycycline)
# [8] = 2.5 µM, library screen: screen1, EWS-FLI1 expression: low (doxycycline-induced shRNA knockdown)
smiles,measurement,setting,value
N#CC(=C(/N)Sc1ccccc1N)/C(C#N)=C(\N)Sc1ccccc1N,cell viability (log2),[1],0.102 (inactive)
same,cell viability (log2),[2],0.0572 (inactive)
same,cell viability (log2),[3],-0.0299 (inactive)
same,cell viability (log2),[4],-0.0332 (inactive)
N#CC(=C(N)Sc1ccccc1N)C(C#N)=C(N)Sc1ccccc1N,cell viability (log2),"0.025 µM, library screen: screen1, EWS-FLI1 expression: high (no doxycycline)",0.299
same,cell viability (log2),"0.025 µM, library screen: screen1, EWS-FLI1 expression: low (doxycycline-induced shRNA knockdown)",-0.0593 (inactive)
same,cell viability (log2),[5],0.259 (inactive)
same,cell viability (log2),[6],0.136 (inactive)
same,cell viability (log2),[7],-0.31 (active)
same,cell viability (log2),[8],0.171 (inactive)
same,cell viability (log2),"25 µM, library screen: screen1, EWS-FLI1 expression: high (no doxycycline)",-0.459 (active)
same,cell viability (log2),"25 µM, library screen: screen1, EWS-FLI1 expression: low (doxycycline-induced shRNA knockdown)",0.0799 (inactive)
FC(F)(F)c1cc(CO[C@H]2CCCN[C@H]2c2ccccc2)cc(C(F)(F)F)c1,cell viability (log2),[1],0.151 (inactive)
same,cell viability (log2),[2],0.112 (inactive)
same,cell viability (log2),[3],0.041 (inactive)
same,cell viability (log2),[4],0.077 (inactive)
CC(=O)O.CC(=O)O.[Cd],cell viability (log2),[5],0.129 (inactive)
same,cell viability (log2),[6],-0.0033 (inactive)
same,cell viability (log2),[7],0.0042 (inactive)
same,cell viability (log2),[8],-0.0745 (inactive)
CC(=O)O[C@@H]1c2c(ccc3ccc(=O)oc23)OC(C)(C)[C@@H]1OC(=O)CC(C)C,cell viability (log2),[5],0.0407 (inactive)
same,cell viability (log2),[6],-0.0116 (inactive)
same,cell viability (log2),[7],0.121 (inactive)
same,cell viability (log2),[8],0.0173 (inactive)
CC(=O)OC(CC(=O)[O-])C[N+](C)(C)C (stereo not drawn),cell viability (log2),[5],0.00442 (inactive)
same,cell viability (log2),[6],0.0665 (inactive)
same,cell viability (log2),[7],0.0316 (inactive)
same,cell viability (log2),[8],-0.00031 (inactive)
